Measured values: the supplement of paper PMC6555819

What was measured:
Assay in all cases: PBM binding z-score (relative to random genomic background probes); higher = stronger binding; sequences stand for … in GC…GCGATTGACAGCGTAGAATGAAGG
[1] = test system: FXR:RXRa (NR concentration 270 nM, RXRa partner concentration 90 nM)
In short: (§1)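 For binding z-scores, the reference was random background probes on custom Agilent 4×180K protein-binding microarrays. These arrays were incubated 1 h with ligand-free nuclear receptor dimers in PBS pH 7.4, 2% milk, 0.02% Triton X-100, 1 mM DTT, 0.2 mg/mL BSA and 0.4 mg/ml salmon testes DNA. Fluorescence was scanned after antibody detection of each partner (one per run) and regression-normalized.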

[2] = test system: LXRa:RXRa (NR concentration 270 nM, RXRa partner concentration 90 nM)
In short: as §1

[3] = test system: LXRa homodimer (NR concentration 270 nM)
In short: as §1

[4] = test system: LXRb:RXRa (NR concentration 270 nM, RXRa partner concentration 90 nM)
In short: as §1

[5] = test system: LXRb homodimer (NR concentration 270 nM)
In short: as §1

[6] = test system: PPARa:RXRa (NR concentration 270 nM, RXRa partner concentration 90 nM)
In short: as §1

[7] = test system: PPARg:RXRa (NR concentration 180 nM, RXRa partner concentration 90 nM)
In short: as §1

[8] = test system: PPARg:RXRa 270nM:90nM, anti-RXR (NR concentration 270 nM, RXRa partner concentration 90 nM)
In short: as §1

[9] = test system: PPARg:RXRa 30nM:10nM, anti-RXR (NR concentration 30 nM, RXRa partner concentration 10 nM)
In short: as §1

[10] = test system: PPARg:RXRa 90nM:30nM, anti-RXR (NR concentration 90 nM, RXRa partner concentration 30 nM)
In short: as §1

[11] = test system: PPARg:RXRa DBDmut IVT, anti-RXR (DBD mutation: RXRa K156A/R161A, NR concentration 270 nM, RXRa partner concentration 90 nM)
In short: as §1

[12] = test system: PPARg:RXRa IVT, anti-PPARg (NR concentration 270 nM, RXRa partner concentration 90 nM)
In short: as §1

[13] = test system: PPARg DBDmut:RXRa IVT, anti-PPARg (DBD mutation: PPARg1 K132A/R137A, NR concentration 270 nM, RXRa partner concentration 90 nM)
In short: as §1

[14] = test system: PPARg DBDmut IVT, anti-PPARg (DBD mutation: PPARg1 K132A/R137A, NR concentration 270 nM)
In short: as §1

[15] = test system: PPARg homodimer (NR concentration 180 nM)
In short: as §1

[16] = test system: PXR:RXRa (NR concentration 270 nM, RXRa partner concentration 90 nM)
In short: as §1

[17] = test system: PXR homodimer (NR concentration 270 nM)
In short: as §1

[18] = test system: RARa:RXR (NR concentration 270 nM, RXRa partner concentration 90 nM)
In short: as §1

[19] = test system: RARa homodimer (NR concentration 270 nM)
In short: as §1

[20] = test system: RARb:RXRa (NR concentration 270 nM, RXRa partner concentration 90 nM)
In short: as §1

Sequence	PBM binding z-score [1]	PBM binding z-score [2]	PBM binding z-score [3]	PBM binding z-score [4]	PBM binding z-score [5]	PBM binding z-score [6]	PBM binding z-score [7]	PBM binding z-score [8]	PBM binding z-score [9]	PBM binding z-score [10]	PBM binding z-score [11]	PBM binding z-score [12]	PBM binding z-score [13]	PBM binding z-score [14]	PBM binding z-score [15]	PBM binding z-score [16]	PBM binding z-score [17]	PBM binding z-score [18]	PBM binding z-score [19]	PBM binding z-score [20]
CGAACTAGGTCATCCAGGAGAGTGAATACATTGA	3.98	2.66	0.805	1.98	-0.132	4.89	7.72	6.23	3.86	5.76	7.67	8.61	1.76	0.981	2.19	1.34	0.448	2.31	0.76	3.78
ATCTCTAGGTAAAAGTTCAGTGACTCCCGAGGAT	1.09	2.16	1.64	1.38	0.749	4.12	8.08	8.15	8.38	8.98	2.54	3.69	1.46	1.46	1.59	2.36	1.59	1.97	0.841	2.39
GCTTGTAGACCAAGGTTAAGAAAGACTAAGCTAA	-0.248	0.608	-0.357	0.335	-0.903	1.16	0.792	1.61	0.387	1.17	1.25	0.819	0.464	0.161	-0.164	0.252	-0.358	0.313	0.313	0.654
TCTTGTAGATCAACAGGAGGTTTAGAAAGATCGA	-0.117	-0.19	-0.342	0.0269	-0.559	0.152	-0.195	0.953	2.59	1.93	1.64	0.449	0.726	0.199	0.11	-0.0955	-0.425	0.104	-0.667	-0.271
ACTAGCAGGGCAAGTTTGGGTCACTCAAACAAAG	1.11	0.854	-0.346	1.07	-0.746	1.85	0.29	0.531	-0.392	0.0112	2.04	1.96	-0.127	-0.121	0.449	1.13	-0.488	2.07	-0.817	2.43
ATCTCTAGGTATAGATAGTTCAGTGAATGCAAAT	0.0439	0.281	0.536	0.328	0.404	0.225	0.685	0.289	0.345	0.323	-0.0574	0.416	1.48	1.36	0.546	0.877	0.855	0.453	0.807	0.415
TATACAGGGTTAAAGGCCAGAGTACGAATGTCGA	2.5	2.59	0.356	1.91	0.834	3.84	5.07	5.44	3.04	4.7	0.697	2.95	1.23	1.68	1.75	1.82	0.41	2.44	0.668	2.13
ATCGCAAGGTCGAGGTGAGTATAGAGAAAGGGAA	1.56	0.947	-0.582	0.995	-0.275	2.5	1.05	0.957	0.1	0.379	-0.0497	1.28	0.589	-0.0017	-0.0351	1.04	-0.378	1.52	-0.173	2.75
GGAACGAGGGCATTCGAGTTGAGAGCATGGCGAT	1.64	1.88	-0.277	0.172	-0.777	1.5	0.715	1.11	-0.289	0.498	3.26	2.42	-0.0251	-0.828	-0.126	3.24	0.951	0.847	-0.731	1.99
ACAGACAGGTGATGAAGGTAAATCAGGCTATCAT	-0.0911	-0.136	-0.0858	0.169	-0.557	0.252	0.707	0.0594	-0.0828	-0.0561	-0.0404	0.544	0.329	0.144	0.185	-0.214	-0.0702	0.248	0.26	0.21
CCTACTGGGCCACGAAAGGTCACTGATTCAGTGA	2.97	4.41	2.54	3.75	-0.0263	4.32	5.13	4.98	2.2	4.02	5.42	6.08	0.0808	0.166	1.93	4.63	0.0856	4.94	0.447	4.07
CGTCCAAGGTCAGAGAGGTCGGTGAATGCCGAGT	4.71	3.52	0.408	2.4	-0.461	3.87	2	2.92	0.323	1.8	2.42	2.66	-0.525	-1.08	0.814	3.88	5.12	2.96	-0.301	4.51
TCCTGTAGATCAATAGAGGTTAAGAAAGTGCGCT	0.952	3.56	0.803	1.93	0.0925	1.74	-0.0634	1.63	2.77	2.39	1.98	0.459	0.335	0.281	0.185	2.91	0.378	1.59	0.54	0.925
ATCTCTAGGCAACCAAGTTCAGTGAATGCCGAAC	0.291	0.227	0.263	0.113	0.281	0.303	0.114	0.0403	-0.317	0.0136	0.769	0.547	0.416	0.473	-0.0686	1.68	1.43	0.461	-0.516	0.951
